RMI FANCM FP – RMI-FANCM interaction inhibition; Fluorescence polarization, RMI core complex with F-MM2 peptide; stronger effect = lower value; FP signal (polarization) at 33 µM; hit rate 0.58% among 70,000; AID 1159607; in the data active = FP signal below about 40
A number is an active result; 0 = inactive; ! = repeats disagree. Many of the other results were omitted from the sample, so hits are more common in it than they were.

SMILES	RMI FANCM FP
C#Cc1cccc(N=Cc2cc([N+](=O)[O-])cc(Br)c2O)c1	0
COc1ccc(OC)c(S(=O)(=O)Nc2cc(Sc3ccccc3)c(O)c3ccccc23)c1	0
O=C(Nc1nc(CC(=O)N2CCN(c3ccc(F)cc3)CC2)cs1)c1ccco1	0
N#C/C(=C\c1ccc(C#N)cc1)c1nc2ccccc2s1	0
Cc1ccc(S(=O)(=O)Nc2ccccc2C(=O)Nc2nc(C(C)(C)C)cs2)cc1	0
COc1ccc(/C=N\Nc2nc(-c3cccs3)cs2)cc1	0
CCOC(=O)c1ccc(N=Cc2ccccn2)cc1	0
COc1ccc(NC(=O)N2CCN(c3ccc4nnc(C5CC5)n4n3)CC2)c(OC)c1	0
NC[C@H]1O[C@H](OC2[C@@H](N)C[C@@H](N)[C@H](O)[C@H]2O[C@@H]2O[C@H](CO)[C@@H](O)[C@H]2O)[C@H](N)[C@@H](O)[C@@H]1O (some centres not stated)	0
COc1ccc(-c2cc(C(F)(F)F)n3nc(-c4cccs4)cc3n2)cc1OC	9
CCOC(=O)[C@H](CCc1ccccc1)N[C@H]1CCc2ccccc2N(CC(=O)O)C1=O	0
O=C(CSc1ccc([N+](=O)[O-])cc1[N+](=O)[O-])Nc1cccc(C(F)(F)F)c1	14
O=C(CSc1ccc(NC(=O)c2cccc(F)c2)nn1)NCc1ccc2c(c1)OCO2	0
COc1ccc(N2CCN(CCNS(=O)(=O)c3ccc(OC)c(Cl)c3)CC2)cc1	0
CCCN1CCCc2cc(CCNC(=O)C(=O)NC(C)C)ccc21	0
N#Cc1c(SCC(=O)c2ccc(O)c(O)c2)nc2c(c1-c1ccc(OCc3ccccc3)cc1)CCCC2	24
O=C(CSC1CN(C(c2ccccc2)c2ccccc2)C1)N/N=C/c1ccc(Cl)cc1Cl	0
O=C(CCc1ccccc1)N/N=C\c1ccccc1	0
COc1ccc(N2C(=O)C3C4C=CC(O4)C3C2=O)cc1 (configuration not stated)	0
Cc1[nH]c2ccccc2c1C(Nc1ccccc1F)c1ccccn1 (configuration not stated)	0
CN1C(=O)c2cccc(NC(=O)c3c(F)cccc3Cl)c2C1=O	0
Cc1cc(C)c(CSCCNC2=CC(=O)CC(c3ccc(N(C)C)cc3)C2)c(C)c1 (configuration not stated)	0
CC(=O)OC1C([N+]2(C)CCCCC2)C[C@H]2C3CC[C@H]4C[C@H](OC(C)=O)C([N+]5(C)CCCCC5)CC4(C)[C@H]3CCC12C (some centres not stated)	-9
O=C(Nc1nnc(-c2ccccc2Cl)s1)c1ccc(Cl)c([N+](=O)[O-])c1	0
CC1=C(CCC(=O)O)c2cc3nc(cc4[nH]c(cc5[nH]c(cc1n2)c(C)c5C(C)O)c(C)c4C(C)O)C(C)=C3CCC(=O)O (configuration not stated)	34
SMILES	RMI FANCM FP
CC(=O)c1cccc(N2C(=O)c3cccc([N+](=O)[O-])c3C2=O)c1	29
Cc1ccc(-c2nc3c(c(SCC(=O)Nc4cccc(C(=O)O)c4)n2)Cc2ccccc2O3)cc1	0
CCCN1CCCc2cc(CCNS(=O)(=O)c3ccc(CC)cc3)ccc21	0
CCOc1ccc(-c2csc(NC(=O)C3CCCCC3)n2)cc1	0
CN1c2ccccc2C(=O)/C(=N/Nc2ccccc2Cl)S1(=O)=O	-6
CC(=O)Nc1ccc(SCCCC(=O)NCCCn2ccnc2)nn1	0
Cc1ccc(NC(=O)C2CCC(C)(C(=O)O)C2(C)C)cc1C (configuration not stated)	0
O=C(Nc1ccc2c(c1)OCO2)c1ccc(F)cc1	0
COc1ccc(N2CC(NC(=O)CC(c3ccccc3)c3ccccc3)CC2=O)cc1OC (configuration not stated)	0
Nc1nc2ncc(C(=O)O)nc2c(=O)[nH]1	0
CC1CCCCC12NC(=O)N(CC(=O)Nc1ccc([N+](=O)[O-])cc1)C2=O (configuration not stated)	0
O=C(O)CC(NS(=O)(=O)c1cc(S(=O)(=O)NC(CC(=O)O)c2ccccc2)c2cccc3c2c1NC3=O)c1ccccc1 (configuration not stated)	0
Cc1cccc(C(=O)O)c1O	0
O=C(Nc1nc2ccc(F)cc2s1)c1cccc(C(F)(F)F)c1	0
CC1(C)S[C@@H]2[C@H](NC(=O)Cc3ccccc3)C(=O)N2[C@H]1C(=O)O	0
CCOc1ccccc1C(=O)Nc1ccc(-c2nc3cccnc3s2)cc1	0
O=C(Nc1ccc(Cl)c(C(F)(F)F)c1)C(N=Nc1cccnc1)=C(O)c1ccccc1	0
Cc1cc(-c2nc3cccnc3s2)ccc1NC(=O)c1ccc2ccccc2n1	1
O=C(Nc1cc(-c2ccc(Cl)cc2)[nH]n1)c1ccc2nsnc2c1	0
NC(=O)Cc1cc(=O)[nH]c(=S)[nH]1	0
O=C(Cc1ccccc1)NCCOc1ccccc1	0
COc1ccc(C(=O)CN2CCN(CCN3C(=O)c4cccc5cccc(c45)C3=O)CC2)cc1	25
COc1ccc(/C=C\C(=O)N2CCN(c3nccn3C)CC2)cc1OC	0
OCc1ccccc1O[C@@H]1O[C@H](CO)[C@@H](O)[C@H](O)[C@H]1O	0
CCC(=O)O[C@H]1[C@H](O[C@@H]2[C@@H](C)[C@H](O[C@H]3C[C@@](C)(OC)[C@@H](O)[C@H](C)O3)[C@@H](C)C(=O)O[C@H](CC)[C@@](C)(O)[C@H](O)[C@@H](C)C(=O)[C@H](C)C[C@@]2(C)O)O[C@H](C)C[C@@H]1N(C)C	0
SMILES	RMI FANCM FP
O=C(NCc1ccc2[nH]c3c(c2c1)CCCC3)c1cc2ccccc2oc1=O	0
O=C(CSc1ccc(-c2ccccn2)nn1)Nc1cccc([N+](=O)[O-])c1	0
CSc1ccccc1NC(=O)C(=O)N1CCN(c2ccccc2)CC1	0
CCCc1ccc(S(=O)(=O)N2CCOC(c3ccccc3)C2)cc1 (configuration not stated)	0
Cc1cc(-c2ccccc2)nc2oc3c(SCC(=O)c4ccc(-c5ccccc5)cc4)ncnc3c12	32
Cc1nc2ccccc2nc1C	0
COc1cccc(OC)c1C(=O)NNC(=O)c1c(OC)cccc1OC	0
C=CCN1C(=O)/C(=C\c2cc(C)n(-c3ccc(F)cc3)c2C)C(C(=O)OC)=C1C	31
Cc1ccc(C)n1CCNc1ccc(C(F)(F)F)cc1[N+](=O)[O-]	0
Cc1[nH]n(C)c(=O)c1N=Nc1ccc2c(c1)COCO2	0
COc1ccc(C(=O)N2CCN(c3cc(OC(C)C)nc(C)n3)CC2)cc1	0
CN=P(c1ccccc1)(c1ccccc1)c1ccccc1	0
COc1cc(O)c2c(=O)c(-c3ccc(O)cc3)coc2c1	0
N#CCCSc1ccccc1NC(=O)c1ccc(Cl)s1	0
OCCN1CCN(c2cc(-c3ccccc3)nc3c(-c4ccc(Cl)cc4)cnn23)CC1	28

High-throughput results as filed in PubChem.
